Measurements reported in PubChem BioAssay AID624296 (National Center for Advancing Translational Sciences (NCATS), 2012).
In all, about 350,000 compounds went through this assay and about 9,900 (2.8%) were called active. Roughly 15% stayed inconclusive and do not appear here. The sample as a whole holds a higher share of actives than the screen did. Unmarked numbers belong to inactive results. The call rests on the fitted dose curve; in most records, active means well fitted activation curve with a large enough effect; inconclusive means small, poorly fitted or top-dose-only effect; inactive means no such curve, though single readings can be large or run the other way.

test: A quantitative high throughput screen for small molecules that induce DNA re-replication in MCF 10a normal breast cells.; further: nearly all actives have a fitted effect of over 50% in size; on activity, positive = re-replication: % of control where 0% means no effect; conditions: MCF 10A DNA re-replication, Hoechst nuclear intensity, 48 h; series mostly up to 46.1 µM; activity, positive = re-replication: at the top concentration
Potency means the concentration at half of the fitted maximal effect.

| SMILES | activity, positive = re-replication | Potency |
| --- | --- | --- |
| CC(=O)OC1CCC2(C)C(=CCC3C4CC(=O)N(O)C(=O)C4(C)CCC32)C1 (centres undefined) | -0.584% | – |
| O=C(NCc1ccccc1CN1CCCC1)c1cccc(S(=O)(=O)Nc2ccc(F)cc2)c1 | 15.9% | – |
| O=C(NCCc1ccccc1)c1c[nH]c2ccc(F)cc2c1=O | -1.92% | – |
| CC(C)(C)OC(=O)c1c(N)n(CCCN2CCCC2=O)c2nc3ccccc3nc12 | -3.82% | – |
| CN(C)c1ccc(/C=N/N(Cc2ccccc2)c2ccccc2)cc1 | 14.1% | – |
| O=C(/C=C/c1ccccc1)c1ccccc1O | – | 20.6 µM (active) |
| N#Cc1ccccc1NC(=O)COc1c(Br)cc(Br)c2cccnc12 | – | 25.9 µM (active) |
| CCOc1ccccc1NC(=S)C(=C([O-])c1ccc2c(c1)OCCO2)[n+]1ccc(CC)cc1 | – | 2.59 µM (active) |
| CCC(C)CCN1CCN=C1N(C)C (centres undefined) | 23.5% | – |
| CC(OC(=O)CN1C(=O)COc2ccccc21)C(=O)NCc1ccc(F)cc1 (centres undefined) | -13.3% | – |
| CCOCc1c(C(=O)N2CCN(Cc3ccc(Br)s3)CC2)oc2ccccc12 | 12.6% | – |
| O=C(CN1C(=O)c2ccccc2C1=O)NCc1ccc(C(=O)O)cc1 | -0.0938% | – |
| O=C(CSC(=S)N1CCOCC1)c1cc(Br)cc(Br)c1O | -10.4% | – |
| COc1cccc(CC(=O)Nc2nc(-c3ccc(OC)c(OC)c3)cs2)c1 | 14.9% | – |
| O=C1CC[C@@H]2CC3(C[C@@H]4CCN1[C@H]24)Nc1cc([N+](=O)[O-])ccc1NC3=NC1CCCCC1 (some centres undefined) | -22.4% | – |
| Cc1cccc(NC(=O)/C(=C\c2ccco2)NC(=O)c2ccccc2)c1 | 4.86% | – |
| COc1ccc(Cc2nc3ccc(C(=O)NCC4CCOCC4)cc3o2)cc1OC | -2.78% | – |
| Cc1ccc(S(=O)(=O)Nc2ccc(F)c(S(=O)(=O)N3CCOCC3)c2)cc1 | -46% | – |
| O=S(=O)(c1cccs1)N1CCN(CCOc2ccccc2)CC1 | 0.979% | – |
| CC1CCc2[nH]c3ccc(C(=O)N(C)CC(=O)Nc4cccc(F)c4)cc3c2C1 (centres undefined) | 19.4% | – |
| COc1ccc(OC)c(/C(C)=N\NC(=O)c2cc3cc(Cl)ccc3n2C)c1 | – | 14.6 µM (active) |
| CCOc1ncccc1C(=O)Nc1ccc2c(c1)OCCO2 | -0.515% | – |
| Cc1cc(S(=O)(=O)c2cc3ccc(O)c(C)c3oc2=O)ccc1F | – | 10.3 µM (active) |

| SMILES | activity, positive = re-replication | Potency |
| --- | --- | --- |
| Cc1ccc(C)c(S(=O)(=O)N(C)c2ccc(OC(=O)C3CCN(C(=O)c4ccc(F)cc4)CC3)cc2)c1 | 4.81% | – |
| CCOC(=O)/C(=C\c1ccc([N+](=O)[O-])cc1)C(=O)c1cc(C(C)=O)c(Nc2ccccc2)s1 | – | 1.46 µM (active) |
| CC[C@@H](C)[C@@H]1CN([C@@H](C)CN2CCC[C@H]2CN2C(N)=NC[C@H]2C(C)C)C(=N)N1CCc1ccc(Cl)c(Cl)c1 | -21.4% | – |
| CCN1CCN(C(=O)c2ccccc2N(C)S(=O)(=O)c2ccc(C)cc2)CC1 | -2% | – |
| COc1cccc(N(CC(=O)Nc2cccc(F)c2)S(C)(=O)=O)c1 | 0.363% | – |
| CC(C)Sc1nnc([C@H](Cc2ccccc2)NC(=O)OC(C)(C)C)o1 | -5.09% | – |
| COc1ccc(CN(C)C(=O)Cc2c[nH]c3ccccc23)c(OC)c1OC | 0.353% | – |
| Cc1ccc(NC(=O)c2cc3ccccc3o2)cc1 | 0.598% | – |
| COc1ccc(/C=C(\C#N)c2c[nH]c3ccccc23)cc1 | – | 13 µM (active) |
| CN(C)S(=O)(=O)c1cccc(-c2nn(-c3ccccc3)cc2/C=C2\SC(=S)N(CC(=O)O)C2=O)c1 | 6.32% | – |
| Cc1cccc(CS(=O)(=O)c2ncc(Cl)c(C(=O)Nc3ccc(F)cc3)n2)c1 | 28.2% | – |
| Cc1ccc(OCCC(=O)Nc2ccc(S(=O)(=O)Nc3nccs3)cc2)cc1 | 8.62% | – |
| Cc1nc(SCc2ccc(F)cc2)c([N+](=O)[O-])[nH]1 | 2.7% | – |
| CC(C)n1ncc2c(C(=O)Nc3ccc(CC#N)cc3)cc(C3CC3)nc21 | 4.57% | – |
| O=C(CN1C(=O)COc2ccccc21)NCCN1CCc2ccccc2C1 | 1.31% | – |
| Cn1c(=O)c2c(nc(Br)n2CCSc2nc3ccccc3o2)n(C)c1=O | 0.906% | – |
| COC(=O)C1CCN(C(=O)COC(=O)c2cc(S(=O)(=O)N3CCOCC3)ccc2C)CC1 | 1.29% | – |
| COc1cc(C(=O)NCC(=O)N2CC=C(c3ccccc3)CC2)cc(OC)c1OC | 7.06% | – |
| Cc1ccc(NC(=O)CCNC(=O)c2ccc([N+](=O)[O-])cc2)cc1S(=O)(=O)N1CCOCC1 | 13.8% | – |
| O=C1C=C(c2cccc(Br)c2)C[C@@H](c2ccc(F)cc2)C1 | 5.52% | – |
| COc1ccc(NC(=O)[C@H](NC(=O)[C@@H]2Cc3ccccc3CN2)c2ccccc2)cc1 | 1.04% | – |
| CSc1ccc(S(=O)(=O)NCC(=O)OCC(=O)NC2(C#N)CCCCC2)cc1[N+](=O)[O-] | -9.34% | – |
| Cc1ccc(C)c(N2CCN(C(=O)CCc3nc(-c4cccc(C(F)(F)F)c4)no3)CC2)c1 | 1.26% | – |

| SMILES | activity, positive = re-replication | Potency |
| --- | --- | --- |
| CC(=O)Nc1ccc(N2CCOCC2)c(C(=O)Nc2cccc(C)c2)c1 | 0.446% | – |
| Cc1ccc(S(=O)(=O)N(C)C)cc1NC(=O)c1ccc(-n2cncn2)c([N+](=O)[O-])c1 | 1.7% | – |
| Cc1ccc(S(=O)(=O)CCC(=O)OCC(=O)N(C)Cc2ccccc2)cc1 | 3.44% | – |
| COc1ccccc1-c1nc(C#N)c(N2CCC(C(N)=O)CC2)o1 | 1.76% | – |
| O=C(Nc1cc(C(F)(F)F)ccc1Cl)C(=O)N1CCCCC1 | -0.549% | – |
| Cc1c(C(=O)N/N=C/c2ccccc2)[nH]c2c([N+](=O)[O-])cccc12 | – | 4.11 µM (active) |
| Cc1ccc(NC(=O)C2CCC(C(C)(C)C)CC2)cc1S(=O)(=O)N1CCOCC1 (centres undefined) | – | 18.4 µM (active) |
| Cc1cccc(Nc2nnc(SCC(=O)c3c(N)n(C4CC4)c(=O)[nH]c3=O)s2)c1C | 3.57% | – |
| Cc1cccn2c(=O)c3cc(C(=O)NCC4CCCO4)c(=N)n(Cc4ccc(F)cc4)c3nc12 (centres undefined) | – | 1.84 µM (active) |
| CN1C(=O)c2ccc(NC(=O)C3CCCCC3)cc2C1=O | – | 10.3 µM (active) |
| COc1cc(C(=O)CCc2ccc3c(c2)OCO3)cc(OC)c1OC | -18.2% | – |
| Cc1ccc(F)cc1NC(=O)CSCc1c(C)noc1C | 9.05% | – |
| O=C(O)CC1=C(Nc2ccccc2)C(=O)N(c2ccccc2)C1c1ccc(Cl)cc1 (centres undefined) | 1.9% | – |
| CN1CCOC1c1ccc(C2OCCN2C)cc1 (centres undefined) | -3.01% | – |
| CCOC(=O)/C=c1\s/c(=C\c2ccc(C#N)cc2)c(=O)n1CC(=O)Nc1cccc(C)c1C | – | 2.91 µM (active) |
| Cc1ccc(S(=O)(=O)NCCNC(C)c2ccc(Br)cc2)cc1 (centres undefined) | 18% | – |
| O=C(NN=C1CCC(=NNC(=O)c2cccnc2)CC1)c1cccnc1 | – | 0.58 µM (active) |
| CCOC(=O)c1c(NC(=O)CNC2CCCc3ccccc32)sc(C(N)=O)c1C (centres undefined) | – | 16.4 µM (active) |
| C#CCOCCOCCOCCNc1nc(N2CCN(C(=O)[C@H](CO)n3cc([C@@H](N)C(C)C)nn3)CC2)nc(N2CCN(C(=O)[C@H](CCC(=O)O)n3cc([C@@H](N)[C@H](C)CC)nn3)CC2)n1 | 5.49% | – |
| O=C(CCCCCCCC(=O)N1CCCCC1)N1CCCCC1 | 0.602% | – |
| CCCn1c(N)c(C(=O)CSc2nnc3n2CCCCC3)c(=O)[nH]c1=O | -8.17% | – |
| CCCc1nc(SCC(=O)N2CCCC2)c2c(=O)n(C)c(=O)n(C)c2n1 | 2.71% | – |
| CSc1nc(-c2ccccc2)nc(C(Cl)Cl)n1 | – | 2.59 µM (active) |

| SMILES | activity, positive = re-replication | Potency |
| --- | --- | --- |
| COc1cccc(NC(=O)[C@H](Cc2c[nH]c3ccccc23)NC(=O)[C@@H]2Cc3ccccc3CN2)c1 | – | 18.4 µM (active) |
| CC(C)COc1ccc(C(=O)NNC(=O)CCC(=O)c2cccs2)cc1 | -7.87% | – |
| O=C(NCc1cccnc1)c1cn(-c2ccccc2)nc1-c1cccs1 | -3.9% | – |
| CCOC(=O)N1CCN(C(=O)C2CCCN(c3ncnc4c3sc3cccc(F)c34)C2)CC1 (centres undefined) | 8.33% | – |
| Cc1ccc(C(=O)Nc2ccccc2-c2ccccc2)cc1S(=O)(=O)Nc1ccccc1 | -0.658% | – |
| NS(=O)(=O)c1ccc(CCNC(=O)c2ccc(Cl)c(S(=O)(=O)N3CCCCCC3)c2)cc1 | 20.2% | – |
| COc1ccc(C2=NN(C(=O)CCC(=O)O)C(c3cccs3)C2)cc1OC (centres undefined) | -6.26% | – |
| N#CC1(Nc2ccc(-c3ccc(Cl)cc3)cc2)CCCC1 | -2.31% | – |
| COc1ccc(S(=O)(=O)N2CCOCC2)cc1NC(=O)c1ccc(OCC(C)C)c(OC)c1 | -3.94% | – |
| O=C(CNC(=O)c1ccc2ccccc2c1)Nc1ncccc1O | 0.181% | – |
| Cc1cc(C(=O)OCC(=O)N2C(C)CCCC2C)c2ccccc2n1 (centres undefined) | 3.65% | – |
| C/C(=N\Nc1ccc(Cl)nn1)c1ccccc1O | -5.86% | – |
| Cc1ccc(-c2nn(-c3ccccc3)cc2C(=O)Nc2cccc(S(=O)(=O)N3CCOCC3)c2)cc1 | 1.34% | – |
| C=CCOC(=O)C1=C(C)NC(SCC(=O)OCC)=C(C#N)C1c1ccc(C)cc1 (centres undefined) | -0.999% | – |
| O=S(=O)(Nc1cc(Cl)ccc1N1CCOCC1)c1ccccc1Cl | 8.16% | – |
| CCN(CC)CCCNC(=O)c1ccc2c(=O)n(Cc3ccc4c(c3)OCO4)c(=S)[nH]c2c1 | – | 23.1 µM (active) |
| Cc1ccc(S(=O)(=O)N2CCCCC2)cc1NC(=O)[C@@H]1CCCN1C(=O)c1cccs1 | -5.26% | – |
| CC(=O)c1ccc(NC(=O)c2sc3nc4n(c(=O)c3c2C)CCCCC4)cc1 | 13.7% | – |
| COc1cccc(C2=CC(=O)C[C@H](c3ccc(OC)c(OC)c3)C2)c1 | -1.75% | – |
| O=C(Nc1ccc(CN2CCOCC2)cc1)c1cc(Cl)ccc1Cl | 14.9% | – |
